This passage reports outcome and AC50 results from PubChem BioAssay (EPA / NIEHS).

Experiment [1] can be described thus: CCTE_Mundy_HCI_Cortical_Synap_Neur_Matur_NeuriteLength: CCTE's Synaptogenesis and Neurite Maturation Assay in rat cortical cells for Neurite Length, Mundy Lab (AID 2284214). The method in brief:
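Rat primary cortical cultures, AraC added DIV 5, dosed DIV 7 through DIV 12 […]. Fixed, MAP2/synaptophysin immunostained with Hoechst; neurite length by high-content imaging, fitted in positive direction versus DMSO.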

A short description of experiment [2]: CCTE_Mundy_HCI_Cortical_Synap_Neur_Matur_NeuriteSpotCountPerNeuron: CCTE's Synaptogenesis and Neurite Maturation Assay in rat cortical cells for Neurite Spot Count per Neuron Count, Mundy Lab (AID 2284215). In a few lines:
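Developing rat cortical neurons, with glia suppressed by AraC, are exposed to chemicals from DIV 7 to DIV 12. Automated fluorescence imaging of MAP2-labelled neurites and synaptophysin puncta yields a count per neuron, normalised against DMSO wells.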

Experiment [3] can be described thus: CCTE_Mundy_HCI_Cortical_Synap_Neur_Matur_SynapseCount: CCTE's Synaptogenesis and Neurite Maturation Assay in rat cortical cells for Synapse Count, Mundy Lab (AID 2284218). The method in brief:
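Rat primary cortical cultures, AraC at DIV 5, chemical dosing DIV 7 to DIV 12 (288.33 h). Fixed cells stained for MAP2, synaptophysin and Hoechst; synapses per neuron counted by high-content imaging, loss of signal versus DMSO.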

Experiment [4] in a line: CCTE_Mundy_HCI_Cortical_Synap_Neur_Matur_CellBodySpotCount: CCTE's Synaptogenesis and Neurite Maturation Assay in rat cortical cells for Cell Body Spot Count, Mundy Lab (AID 2284223). The method in brief: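 Chemicals were applied to AraC-treated rat primary cortical cells at DIV 7 and measured at DIV 12. Fixed cells were labelled for MAP2, synaptophysin and nuclei, and high-content imaging gave cell body synaptophysin spot counts per neuron relative to DMSO.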

Experiment [5] can be described thus: CCTE_Mundy_HCI_Cortical_NOG_NeuronCount: CCTE's Neurite Outgrowth Assay in rat cortical cells for Neuron Count, Mundy Lab (AID 2284236; active = hit-call score of the fitted dose curve at least 0.9, where 1 is the maximum;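 also: neurons counted by imaging betaIII-tubulin and Hoechst stained cortical cells; cells exposed to compound for about 48 hours before fixation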). The method in brief:
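Read-out: neuron number by high-content imaging of betaIII-tubulin (Alexa Fluor-488) and Hoechst-labelled rat primary cortical cells.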

Experiment [6] is described as follows: CCTE_Mundy_HCI_Cortical_Synap_Neur_Matur_NeuronCount: CCTE's Synaptogenesis and Neurite Maturation Assay in rat cortical cells for Neuron Count, Mundy Lab (AID 2284242; active = hit-call score of the fitted dose curve at least 0.9, where 1 is the maximum). In a few lines:
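Rat primary cortical cells, AraC added at DIV 5, dosed with media change from DIV 7 to DIV 12. Fixed, Hoechst-stained and immunolabelled for MAP2 and synaptophysin; neuron number counted by high-content imaging, loss fitted versus DMSO.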

Experiment [7] can be described thus: IUF_NPC2c_oligodendrocyte_migration_120hr: Leibniz Research Institute for Environmental Medicine (IUF) 120-hour Neural Progenitor Cell Migration Assay for Oligodendrocyte Migration (NPC2c) (AID 2284297).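 Also: O4-positive oligodendrocyte migration distance divided by radial glia migration distance.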 The method in brief: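 Using fetal brain neural progenitor spheres differentiating in N2 medium at 37C, compounds were present for 120 h. Oligodendrocyte migration distance, normalized to radial glia migration, was measured from imaged O4 staining.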

A short description of experiment [8]: IUF_NPC2a_radial_glia_migration_120hr: Leibniz Research Institute for Environmental Medicine (IUF) 120-hour Neural Progenitor Cell Migration Assay for Radial Glia Migration (NPC2a) (AID 2284298). In a few lines: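 Exposure of 0.3 mm primary hNPC spheres runs day 0 to 120 h with a half-volume medium change at day 3. Fixed cells get Hoechst staining; high-content analysis of nuclear positions yields radial glia migration distance per well, compared against DMSO controls.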

Experiment [9] in a line: IUF_NPC2b_neuronal_migration_120hr: Leibniz Research Institute for Environmental Medicine (IUF) 120-hour Neural Progenitor Cell Migration Assay for Neuron Migration (NPC2b) (AID 2284300). In a few lines:
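Fetal human NPC spheres migrate on PDL/laminin during 120 h compound treatment; neuronal migration distance, glia-normalized, scored versus DMSO control.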

A short description of experiment [10]: IUF_NPC3_neuronal_differentiation_120hr: Leibniz Research Institute for Environmental Medicine (IUF) 120-hour Neuronal Differentiation Assay (NPC3) (AID 2284301). In a few lines: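 Single 0.3 mm neurospheres from human fetal cortex were plated in differentiation medium containing test compound. Medium was half-replaced on day 3. After 120 h cells were fixed, immunostained and imaged, and neuronal fraction was scored against DMSO control.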

A short description of experiment [11]: IUF_NPC4_neurite_length_120hr: Leibniz Research Institute for Environmental Medicine (IUF) 120-hour Neuronal Morphology Assay for Neurite Length (NPC4) (AID 2284302). In a few lines: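 Read-out is mean neurite length in µm of TUBB3-positive neurons, skeletonized from high-content fluorescence images after 120 h. Single 0.3 mm primary human neural progenitor spheres differentiated on poly-D-lysine/laminin under continuous compound exposure; DMSO was baseline.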

Experiment [12] in a line: IUF_NPC5_oligodendrocyte_differentiation_120hr: Leibniz Research Institute for Environmental Medicine (IUF) 120-hour Oligodendrocyte Differentiation Assay (NPC5) (AID 2284304; active = hit-call score of the fitted dose curve at least 0.9, where 1 is the maximum;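 also: primary human fetal neural progenitor spheres plated to migrate and differentiate; share of O4-positive cells among Hoechst nuclei found by CNN image analysis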). In a few lines: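 After plating on poly-D-lysine/laminin, fetal-derived hNPC spheres differentiated for 120 h at 37C in compound-containing N2 medium, refreshed by half on day 3. O4 immunostaining over Hoechst nuclei in the migration zone gave oligodendrocyte percentage relative to DMSO.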

Experiment [13] in a line: IUF_NPC4_neurite_area_120hr: Leibniz Research Institute for Environmental Medicine (IUF) 120-hour Neuronal Morphology Assay for Neurite Area (NPC4) (AID 2284305; active = hit-call score of the fitted dose curve at least 0.9, where 1 is the maximum). In a few lines: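 Neurite area is read out as the mean pixel area, excluding nuclei, of skeletonized TUBB3-positive neurons imaged after 120 h. Primary human neural progenitor spheres differentiated on poly-D-lysine/laminin with compound present from day 0. Activity was referenced to DMSO controls.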

Experiment [14] in a line: IUF_NPC2-5_cytotoxicity_72hr: Cytotoxicity Assessment at 72 hours in the Leibniz Research Institute for Environmental Medicine (IUF) Neural Progenitor Cell Migration and Differentiation Assay for Cytotoxicity (NPC2-5) (AID 2284306; active = hit-call score of the fitted dose curve at least 0.9, where 1 is the maximum;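 also: LDH release into supernatant measured by resorufin fluorescence marking membrane damage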). The method in brief:
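Membrane integrity loss was scored from fluorescence (RFU) of resorufin generated by LDH in culture supernatant, 72 h after dosing. Differentiating human progenitor spheres received seven serial compound concentrations alongside a solvent control.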

Experiment [15] can be described thus: IUF_NPC2-5_cytotoxicity_120hr: Cytotoxicity Assessment at 120 hours in the Leibniz Research Institute for Environmental Medicine (IUF) Neural Progenitor Cell Migration and Differentiation Assay (NPC2-5) (AID 2284307; active = hit-call score of the fitted dose curve at least 0.9, where 1 is the maximum;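 also: LDH released into supernatant as membrane damage marker via resorufin fluorescence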). In a few lines: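 Membrane-integrity loss is quantified by LDH in supernatant after five days of exposure of migrating, differentiating human fetal NPC spheres; seven serially diluted concentrations are tested with DMSO kept at or below 0.1%.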

Experiment [16] can be described thus: IUF_NPC2-5_cell_number_120hr: Cell Number Assessment at 120 hours in the Leibniz Research Institute for Environmental Medicine (IUF) Neural Progenitor Cell Migration and Differentiation Assay (NPC2-5) (AID 2284308).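 Also: count of Hoechst-stained nuclei in migration zone around plated human neural progenitor spheres.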 The method in brief: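 Seven-point serial dilutions plus solvent control were applied to plated 0.3 mm hNPC spheres at differentiation start, with medium half-replaced at day 3. Nuclei positive for Hoechst in the migration zone were enumerated at 120 h.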

Experiment [17] in a line: IUF_NPC2-5_viability_120hr: Viability Assessment at 120 hours in the Leibniz Research Institute for Environmental Medicine (IUF) Neural Progenitor Cell Migration and Differentiation Assay (NPC2-5) (AID 2284312). In a few lines: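 Alamar blue resorufin fluorescence read after 5 days of differentiation, with compound present from day 0 and replenished at day 3. Primary hNPC spheres on laminin-coated plates, 37C; seven concentrations plus solvent control, fitted against DMSO.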

Experiment [18] can be described thus: IUF_NPC1_cytotoxicity_72hr: Cytotoxicity Assessment at 72 hours in the Leibniz Research Institute for Environmental Medicine (IUF) Neural Progenitor Cell Proliferation Assay (NPC1) (AID 2284332; active = hit-call score of the fitted dose curve at least 0.9, where 1 is the maximum;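 also: rising LDH signal means more cytotoxicity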). In a few lines: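 Human fetal neural progenitor spheres (0.3 mm) in EGF/FGF proliferation medium, 37C, exposed 72 h without renewal. LDH release in supernatant read by resorufin fluorescence; gain of signal scored relative to dynamic range.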

As usually defined, the AC50 is the midpoint of the concentration-response curve, whichever way the signal moves.

Structures are written as SMILES. Records with an inconclusive call do not appear. Active and inactive are the calls of the source. The calls were made as follows, unless noted: active = hit-call score of the fitted dose curve at least 0.9, where 1 is the maximum; inactive = score below 0.9.

`CN(C)CCCn1cc(C2=C(c3c[nH]c4ccccc34)C(=O)NC2=O)c2ccccc21`: the result in [1], in experiment [2], in [3], in experiment [4], in experiment [5] and in experiment [6] was inactive. In [18], the result was inactive. For the same molecule, the AC50 in [7] is 18.6 µM (active); in experiment [8], 5.37 µM (active); in experiment [9], 16.3 µM (active); in experiment [10] it was 16.2 µM (active); in [11], 4.06 µM (active); in experiment [12], 0.746 µM (active). Besides, the AC50 was 7.2 µM (active) in experiment [13]; 13.9 µM (active) in experiment [14]; 8.39 µM (active) in experiment [15]; 2.31 µM (active) in [16]; 6.01 µM (active) in experiment [17].
